Results reported in PubChem BioAssay AID1159580 (chemical genetic matrix, 2015).
In all, about 5,500 compounds went through this assay and about 2,000 (36%) were called active. Another 18% or so got no clear call; they are omitted. No stated cut-off is given here; in the data, active means normalized growth mostly below about 0.91 (no sharp cut-off); inconclusive means no clear call, values can overlap the other calls; inactive means mostly above about 0.92. This is one part of the list.

Experiment: chemical genetic growth profiling, strain panel (AID 1159580);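 further: tested at 20 µM; growth read once vehicle control cultures reached saturation at 30 °C; 1 = growth at the plate median or of vehicle wells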
Conditions: S. cerevisiae deletion strains, growth OD

Measured: normalized growth

O=C(O)c1ccc2c(c1)OCO2
inactive: locus YAL021C, strain ccr4, stronger effect = lower value 1.01 | locus YAL026C, strain drs2, stronger effect = lower value 0.983 | locus YAL030W, strain snc1, stronger effect = lower value 1.01 | locus YBL061C, strain skt5, stronger effect = lower value 1 | locus YBR009C, strain hhf1, stronger effect = lower value 0.997 | locus YBR023C, strain chs3, stronger effect = lower value 1.01 | locus YBR171W, strain sec66, stronger effect = lower value 0.992 | locus YBR231C, strain swc5, stronger effect = lower value 1.01 | locus YBR279W, strain paf1, stronger effect = lower value 1.01 | locus YCL011C, strain gbp2, stronger effect = lower value 0.979 | locus YCL016C, strain dcc1, stronger effect = lower value 1.01 | locus YCL061C, strain MRC1, stronger effect = lower value 0.984 | locus YCL069W, strain vba3, stronger effect = lower value 0.984 | locus YCR088W, strain abp1, stronger effect = lower value 0.984 | locus YDL005C, strain med2, stronger effect = lower value 1.01 | locus YDL040C, strain nat1, stronger effect = lower value 1.01 | locus YDR001C, strain nth1, stronger effect = lower value 0.982 | locus YDR069C, strain doa4, stronger effect = lower value 1.02 | locus YDR137W, strain rgp1, stronger effect = lower value 1.01 | locus YDR159W, strain sac3, stronger effect = lower value 0.98 | locus YDR195W, strain ref2 1.02 | locus YDR297W, strain sur2, stronger effect = lower value 1.01 | locus YDR334W, strain swr1, stronger effect = lower value 0.994 | locus YDR335W, strain msn5, stronger effect = lower value 1.01 | locus YDR392W, strain spt3, stronger effect = lower value 0.979 | locus YEL003W, strain gim4, stronger effect = lower value 0.98 | locus YEL037C, strain rad23, stronger effect = lower value 0.987 | locus YEL061C, strain CIN8 (second series), stronger effect = lower value 0.988 | locus YER015W, strain faa2, stronger effect = lower value 0.997 | locus YER016W, strain bim1, stronger effect = lower value 1.01 | locus YER111C, strain swi4, stronger effect = lower value 0.978 | locus YER155C, strain BEM2 (second series), stronger effect = lower value 0.992 | locus YFR010W, strain ubp6, stronger effect = lower value 0.994 | locus YGL167C, strain pmr1, stronger effect = lower value 1.02 | locus YGL173C, strain kem1, stronger effect = lower value 1.01 | locus YGL227W, strain vid30, stronger effect = lower value 0.973 | locus YGL240W, strain doc1, stronger effect = lower value 0.998 | locus YGL253W, strain hxk2, stronger effect = lower value 1.01 | locus YHR013C, strain ard1, stronger effect = lower value 1.05 | locus YHR027C, strain rpn1, stronger effect = lower value 1.03 | locus YHR142W, strain chs7, stronger effect = lower value 1 | locus YJL092W, strain hpr5, stronger effect = lower value 0.985 | locus YJL095W, strain BCK1 (second series), stronger effect = lower value 1.02 | locus YJL115W, strain asf1, stronger effect = lower value 0.994 | locus YJL129C, strain trk1, stronger effect = lower value 0.998 | locus YJL154C, strain vps35, stronger effect = lower value 0.989 | locus YJL164C, strain tpk1, stronger effect = lower value 1 | locus YJL166W, strain qcr8, stronger effect = lower value 1.02 | locus YJL187C, strain SWE1, stronger effect = lower value 1.02 | locus YKL160W, strain elf1, stronger effect = lower value 1 | locus YKR026C, strain gcn3, stronger effect = lower value 0.983 | locus YKR091W, strain srl3, stronger effect = lower value 1.01 | locus YLL001W, strain dnm1, stronger effect = lower value 1.01 | locus YLL026W, stronger effect = lower value 1.01 | locus YLL041C, strain sdh2, stronger effect = lower value 1 | locus YLR027C, strain aat2, stronger effect = lower value 1 | locus YLR221C, strain rsa3, stronger effect = lower value 0.999 | locus YLR258W, strain gsy2, stronger effect = lower value 1 | locus YLR262C, strain YPT6 (second series), stronger effect = lower value 1.01 | locus YLR320W, strain mms22, stronger effect = lower value 1.03 | locus YLR342W, strain FKS1, stronger effect = lower value 1.05 | locus YLR357W, strain rsc2, stronger effect = lower value 1.09 | locus YLR370C, strain arc18, stronger effect = lower value 1.01 | locus YLR384C, strain iki3, stronger effect = lower value 1.01 | locus YML120C, strain ndi1, stronger effect = lower value 1.01 | locus YMR058W, strain fet3, stronger effect = lower value 0.997 | locus YMR125W, strain sto1, stronger effect = lower value 1.07 | locus YMR129W, stronger effect = lower value 1 | locus YMR205C, strain PFK2, stronger effect = lower value 1.01 | locus YMR231W, strain pep5, stronger effect = lower value 1.01 | locus YNL071W, strain lat1, stronger effect = lower value 1.01 | locus YNL209W, strain ssb2, stronger effect = lower value 1.01 | locus YNL248C, strain rpa49, stronger effect = lower value 1.02 | locus YNL322C, strain KRE1 (second series), stronger effect = lower value 0.991 | locus YNR049C, strain mso1, stronger effect = lower value 1.01 | locus YOR001W, strain rrp6, stronger effect = lower value 0.994 | locus YOR070C, strain gyp1, stronger effect = lower value 0.999 | locus YOR080W, strain dia2, stronger effect = lower value 1.01 | locus YOR083W, strain WHI5, stronger effect = lower value 1 | locus YOR106W, strain vam3, stronger effect = lower value 1 | locus YOR265W, strain rbl2, stronger effect = lower value 1 | locus YOR270C, strain vph1, stronger effect = lower value 1.05 | locus YOR290C, strain snf2, stronger effect = lower value 0.967 | locus YPL051W, strain arl3, stronger effect = lower value 1.01 | locus YPL078C, strain atp4, stronger effect = lower value 0.995 | locus YPL106C, strain sse1, stronger effect = lower value 1 | locus YPL240C, strain hsp82, stronger effect = lower value 1.01
